Source: PubChem
An excerpt weighted towards active compounds, which were near 6% of everything screened.
PLK1 PBD inh – PLK1 (human) polo-box domain binding inhibition. P53350. Plk1 PBD binding of FITC phosphopeptide, fluorescence polarization. Potency, µM, for the others: max response, negative = inhibition, usual class: inhibitors. 360,000 tested, 2.8% active; further: series mostly up to about 57 µM; nearly all actives have a fitted effect of over 65% in size
Tau fibril FP – tau fibrillization inhibition (FP); P10636; K18 P301L tau heparin fibrillization, Alexa594 FP, 6 h; Potency, µM (highest dose often 57.7 µM), for the others: at the top dose activity, negative = inhibition, most hits filed as inhibitors; 280,000 tested, 0.39% active; AID 1468; further: nearly all actives have a fitted effect of over 55% in size
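Read-out: fluorescence polarization of Alexa 594-labeled tau (0.24 uM), 555 nm excitation, 632 nm emission. Mixtures held 15 uM unlabeled K18 P301L, compound and 20 uM heparin, pH 7 acetate buffer, incubated 6 hr at 37 C.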
Tau ThT inhib – blocks human tau fibril formation measured by thioflavin T; AID 1460; 270,000 tested, 2.1% active; Potency, µM (doses to about 57.4 µM), inactives show at the top dose activity, negative = inhibition, most hits filed as inhibitors; recombinant tau K18 P301L, heparin-induced fibrillization, ThT fluorescence; further: nearly all actives have a fitted effect of over 55% in size
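Tau K18 P301L fragment (15 uM unlabeled plus 0.24 uM Alexa 594-labeled) in 100 mM sodium acetate pH 7 with compound, fibrillization induced by 20 uM heparin for 6 hr at 37 C. Thioflavin T (30 uM) added, fluorescence read after 1 hr (ex 450, em 510 nm).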
VDR inhibitor – inhibitors of human vitamin D receptor | Potency, µM, without a hit: max response, negative = inhibition, hits mostly inhibitors | VDR-SRC2-3 peptide fluorescence polarization, 2 h | P11473 | AID 504847 | 400,000 tested, 0.93% active
Target sequence (P11473 whole entry, looked up): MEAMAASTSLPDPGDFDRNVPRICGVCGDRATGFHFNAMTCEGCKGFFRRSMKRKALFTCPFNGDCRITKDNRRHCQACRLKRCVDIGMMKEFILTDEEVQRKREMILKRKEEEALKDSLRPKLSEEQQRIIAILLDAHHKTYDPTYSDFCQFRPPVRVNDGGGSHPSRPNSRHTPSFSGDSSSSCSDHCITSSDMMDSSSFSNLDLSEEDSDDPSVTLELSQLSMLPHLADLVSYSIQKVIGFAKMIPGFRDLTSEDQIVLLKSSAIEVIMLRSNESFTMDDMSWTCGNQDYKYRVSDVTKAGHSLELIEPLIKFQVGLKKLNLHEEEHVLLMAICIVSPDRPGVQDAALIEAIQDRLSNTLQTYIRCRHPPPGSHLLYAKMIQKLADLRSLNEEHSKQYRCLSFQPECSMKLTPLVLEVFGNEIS
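Reagent solutions, kept cold and dark, are dispensed first; compounds are then pinned in at 23 nl, plates briefly spun, and incubated 2 h at ambient temperature. Inhibition of VDR–SRC2-3 peptide binding is read by fluorescence polarization.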
Tau fluor cs – counter-screen for tau fibril formation inhibitors. 280,000 tested, 0.93% active. Potency, µM (doses to about 57.7 µM), without a hit: at the top dose activity change, negative = decrease. tau K18 P301L (four-repeat tau fragment) Alexa594 fluorescence, heparin fibrillization; further: nearly all actives have a fitted effect of over 55% in size
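Human K18 P301L tau (15 uM unlabeled plus 0.24 uM Alexa 594-labeled, final) in 100 mM sodium acetate pH 7 was mixed with compound and 20 uM heparin and incubated 6 hr at 37 C.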
Sfp inh – Sfp phosphopantetheinyl transferase inhibition. Q9F4F7. Biochemical Sfp PPTase activity, qHTS. Potency, µM, for the others: largest response in the series, negative = inhibition, most hits filed as inhibitors. 310,000 tested, 3.5% active;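 further: the enzyme is Sfp with the accession as filed and its product quenches rhodamine fluorescence; 0% = enzyme reaction without inhibitor and -100% = no enzyme wells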
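After 15 min at room temperature with compound, 15 nM Sfp received 5 uM rhodamine-CoA plus 12.5 uM BHQ-2-ybbR (50 mM Hepes pH 7.6, 10 mM MgCl2). Rate came from the fluorescence difference over 30 min, ex 525/em 598 nm.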
* = called active by the depositor; [ ] = another dose, or the depositor's remark. The call rests on the fitted dose curve; in most records, active means well fitted curve in the direction sought with a large enough effect; inconclusive means small, poorly fitted or top-dose-only effect, or another doubt; inactive means no such curve, though single readings can be large; an effect the other way counts as inactive or inconclusive. Unless noted, on the % scale 0 is the no-effect control and ±100 the full control effect; potency means the concentration at half of the fitted maximal effect.

For COC(=O)c1ccc(CC(=O)c2c(C)cc(O)cc2O)o1 the results were PLK1 PBD inh -20%, Tau fibril FP inconclusive, Tau ThT inhib 28µM*, VDR inhibitor -14%, Tau fluor cs inconclusive and Sfp inh 40µM*.
For COc1cc(/C=C2/CC(C)OC2=O)c([N+](=O)[O-])cc1OC (stereo not given) the results were PLK1 PBD inh -10%, VDR inhibitor 1% and Sfp inh 9%.
Cc1oc(=O)c(NC(=O)c2cccc(Cl)c2)cc1C(=O)c1ccccc1 was read as PLK1 PBD inh -16%, Tau fibril FP inconclusive, Tau ThT inhib inconclusive, VDR inhibitor 40µM*, Tau fluor cs -11% and Sfp inh 8.9µM*.
`FC(F)(F)c1cccc(NC(=S)NNC(=S)Nc2ccc(Cl)cc2)c1` gave Tau fibril FP inconclusive, Tau fluor cs 8.9µM*[quencher] and Sfp inh 25µM*.
Screening COC(=O)[C@@]1(Cc2ccc(OC)cc2)[C@H]2c3cc(C(=O)N(C)C)n(Cc4ccc(C(F)(F)F)nc4)c3C[C@H]2CN1C(=O)c1ccccc1 returned Tau fibril FP -5%, Tau ThT inhib inconclusive, Tau fluor cs -15% and Sfp inh 17%.
COc1ccccc1Cn1c(CNS(=O)(=O)c2cccc([N+](=O)[O-])c2)nc2cccnc21 was read as Tau fibril FP 12%, Tau ThT inhib -2%, VDR inhibitor -8% and Tau fluor cs -3%.
For CC(=O)Oc1ccc2c(=O)c(Oc3ccccc3)coc2c1OC(C)=O the results were PLK1 PBD inh inconclusive, Tau fibril FP -5%, Tau ThT inhib inconclusive, VDR inhibitor -4%, Tau fluor cs -13% and Sfp inh inconclusive.
Screening COc1cc(CN2CCCC(C(=O)c3ccc4c5c(cccc35)CC4)C2)cc(OC)c1O (stereo not given) returned PLK1 PBD inh inconclusive, Tau fibril FP inconclusive, Tau ThT inhib 28µM*, VDR inhibitor -10%, Tau fluor cs inconclusive and Sfp inh -14%.
For CCCCn1c(CNC(=O)C23CC4CC(CC(C4)C2)C3)nnc1SCC(=O)Nc1ccccc1 the results were Tau fibril FP -2%, Tau ThT inhib -2%, VDR inhibitor 7% and Tau fluor cs -19%.
CCCCCSc1nc2c(cnn2-c2ccc(F)cc2)c(=O)[nH]1 was read as PLK1 PBD inh 27µM*, VDR inhibitor -22% and Sfp inh 1%.
For O=C(Nc1ncnc2c1ncn2[C@@H]1O[C@@H]2COP(=O)(O)O[C@H]2[C@H]1O)c1ccccc1 the results were VDR inhibitor 7% and Sfp inh 2%.
Screening O=C(CCN1CCN(c2ccccc2)CC1)c1ccc(Cl)cc1 returned PLK1 PBD inh inconclusive, VDR inhibitor 79µM* and Sfp inh 2%.
Screening Cc1nc(-c2cccs2)ccc1C(=O)O returned PLK1 PBD inh -5%, Tau fibril FP -10%, Tau ThT inhib -5%, VDR inhibitor 10%, Tau fluor cs 3% and Sfp inh 11%.
For C=CCn1c(-c2cccc3ccccc23)n[nH]c1=S the results were PLK1 PBD inh -5%, Tau fibril FP 1%, Tau ThT inhib -9%, VDR inhibitor 2%, Tau fluor cs -5% and Sfp inh 7%.
Cc1cccc(-n2c(O)c(C=Nc3cc(O)ccc3C)c3ccccc3c2=O)n1 was read as PLK1 PBD inh inconclusive, Tau fibril FP inconclusive, Tau ThT inhib 1%, VDR inhibitor inconclusive, Tau fluor cs -17% and Sfp inh 18%.
CCOC(=O)c1[nH]c(C)c(CCC(=O)N2CCN(c3ccc(Cl)cc3)CC2)c1C was read as Tau fibril FP -3%, Tau ThT inhib -3%, VDR inhibitor -5% and Tau fluor cs -9%.
Screening Cc1c(C(=O)c2ccc(Cl)cc2Cl)cnc2cc3c(cc12)OCO3 returned PLK1 PBD inh 30µM*, Tau fibril FP -3%, Tau ThT inhib inconclusive, VDR inhibitor inconclusive, Tau fluor cs -23% and Sfp inh -4%.
